{"source": "PubChem BioAssay (EPA / NIEHS)", "note": "Several values for one entry are separate records, joined by “and”; a condition that tells them apart may be missing. Identical values can stand only once. Results filed as inconclusive are left out. Activity calls are given as the source filed them. The calls were made as follows: active = hit-call score of the fitted dose curve at least 0.9, where 1 is the maximum; inconclusive = response in the unintended direction; inactive = score below 0.9.", "data": [{"biological_target": "rat Glutamate, MK-801 Agonist Site (GluNMDA_MK801), Grin1 (gene 24408) (UniProt P35439)", "assay": "NVS_LGIC_rGluNMDA_MK801_Agonist: NovaScreen (NVS) Ligand-Gated Ion Channel Assay for rat Glutamate, MK-801 Agonist Site (GluNMDA_MK801) (AID 2283340)", "procedure,_shortened": "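Radioligand binding at MK-801 site in rat forebrain membranes, 1.5 h incubation, filter-based scintillation counting. Initially 25 uM in duplicate; actives then run in concentration-response up to 50 uM, fitted for gain of signal versus DMSO.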", "values": [{"compound": "C=CCOC(Cn1ccnc1)c1ccc(Cl)cc1Cl", "note": "(configuration not stated)", "outcome": "inactive"}, {"compound": "S=C([S-])NCCNC(=S)[S-].[Mn+2]", "outcome": "inactive"}, {"compound": "S=C(S)NCCNC(=S)S.[Mn+2].[S-]C([S-])=NCCN=C([S-])[S-].[Zn+2]", "AC50": "17.3 µM (active) and 25 µM (active)"}]}, {"tested_on": "NCBI gene 100848466", "assay": "NVS_NR_bPR: NovaScreen (NVS) Nuclear Receptor Binding Assay for bovine Progextron Receptor (PR) (AID 2283343);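 as to AC50: actives lower bound radioligand signal below DMSO meaning displacement of the label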", "procedure,_shortened": "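Bovine uterine membrane preparation, cell-free; radioligand competitive displacement measured by scintillation counting 18 hours after dosing. Loss of signal versus DMSO baseline indicates binding; primary HTS single concentration 25 uM in duplicate, actives followed in concentration series.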", "values": [{"compound": "C=CCOC(Cn1ccnc1)c1ccc(Cl)cc1Cl", "note": "(configuration not stated)", "AC50": "13 µM (active)"}, {"compound": "CCCCC(CC)CN1C(=O)C2C3C=CC(C3)C2C1=O", "note": "(configuration not stated)", "outcome": "inactive"}, {"compound": "C[C@]12CC[C@@H]3c4ccc(O)cc4C[C@@H](CCCCCCCCCS(=O)CCCC(F)(F)C(F)(F)F)[C@H]3[C@@H]1CC[C@@H]2O", "note": "(some centres not stated)", "outcome": "inactive"}, {"compound": "CCCN(CCC)C(=O)SCC", "outcome": "inactive"}, {"compound": "CC1(C)C(C=C(Cl)Cl)C1C(=O)OCc1cccc(Oc2ccccc2)c1", "note": "(configuration not stated)", "outcome": "inactive"}, {"compound": "Cc1nn(C)c(Oc2ccccc2)c1C=NOCc1ccc(C(=O)OC(C)(C)C)cc1", "AC50": "11 µM (active)"}, {"compound": "CCCCOCCOCCOCc1cc2c(cc1CCC)OCO2", "outcome": "inactive"}, {"compound": "N#CSCSc1nc2ccccc2s1", "outcome": "inactive"}, {"compound": "CC(=O)S[C@@H]1CC2=CC(=O)CC[C@]2(C)[C@H]2CC[C@@]3(C)[C@@H](CC[C@@]34CCC(=O)O4)[C@H]12", "AC50": "1.53 µM (active)"}, {"compound": "O=C(c1ccc(O)cc1O)c1ccc(O)cc1O", "AC50": "16.4 µM (active)"}, {"compound": "Oc1ccc(C(c2ccc(O)cc2)C(Cl)(Cl)Cl)cc1", "AC50": "3.6 µM (active)"}, {"compound": "c1ccc(Nc2ccccc2)cc1", "outcome": "inactive"}, {"compound": "CC(C)(c1ccc(O)cc1)c1ccc(O)cc1", "AC50": "10.3 µM (active) and 19.7 µM (active) and 14.7 µM (active)"}, {"compound": "CCNc1nc(N)nc(Cl)n1", "outcome": "inactive"}]}]}
